Compounds with a hit are over-represented: about 9.5% of the library has one in this group of screens.
NPSR antagonist – qHTS Assay for Antagonists of the Neuropeptide S Receptor: cAMP Signal Transduction. Q6W5P4. CHO-NPSR cells, cAMP TR-FRET, antagonist mode. 220,000 tested, 1% active. Potency, µM (highest dose often 38.3 µM), without a hit: at the top dose activity change, negative = inhibition, most hits filed as inhibitors; note: nearly all actives have a fitted effect of over 50% in size
Tau fluor cs – Counterscreen qHTS for Inhibitors of Tau Fibril Formation, Fluorescence Polarization; tau K18 P301L Alexa594 fluorescence, heparin fibrillization; Potency, µM (doses to about 57.7 µM), for inactives: at the highest dose activity change, negative = decrease; 280,000 tested, 0.93% active; AID 1463, 2008; note: nearly all actives have a fitted effect of over 55% in size
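Human K18 P301L tau (15 uM unlabeled plus 0.24 uM Alexa 594-labeled, final) in 100 mM sodium acetate pH 7 was mixed with compound and 20 uM heparin and incubated 6 hr at 37 C.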
ALDH1A1 block – qHTS Assay for Inhibitors of Aldehyde Dehydrogenase 1 (ALDH1A1); Potency, µM (titrated, usually from 75.3 µM), inactives show at the top dose activity, negative = inhibition, actives largely listed as inhibitors; Aldehyde dehydrogenase 1A1 (Homo sapiens), P00352; AID 1030, 2008; 220,000 tested, 7.3% active; Purified ALDH1A1, NADH fluorescence, propionaldehyde substrate; active = well fitted inhibition curve with a large enough effect, not every such curve was filed as active; inconclusive = small, poorly fitted or top-dose-only effect, or another doubt; inactive = no such curve, though single readings can be large or run the other way;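 note: plate controls were no enzyme wells and a reference inhibitor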
Target sequence (P00352 whole entry, looked up): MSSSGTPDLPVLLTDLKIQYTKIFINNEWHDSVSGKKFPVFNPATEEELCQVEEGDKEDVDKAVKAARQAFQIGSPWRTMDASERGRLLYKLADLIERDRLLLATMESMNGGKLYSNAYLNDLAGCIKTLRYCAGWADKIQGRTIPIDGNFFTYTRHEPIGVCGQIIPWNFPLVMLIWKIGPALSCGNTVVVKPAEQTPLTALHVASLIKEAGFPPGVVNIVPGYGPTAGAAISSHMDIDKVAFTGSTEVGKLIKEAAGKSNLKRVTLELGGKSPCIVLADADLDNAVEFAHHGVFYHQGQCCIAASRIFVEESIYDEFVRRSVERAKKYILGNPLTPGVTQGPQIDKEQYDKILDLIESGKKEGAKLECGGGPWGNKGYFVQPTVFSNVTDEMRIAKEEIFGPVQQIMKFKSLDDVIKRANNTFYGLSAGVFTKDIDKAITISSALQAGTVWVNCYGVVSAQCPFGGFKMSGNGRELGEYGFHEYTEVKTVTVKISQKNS
HPGD inh – qHTS Assay for Inhibitors of HPGD (15-Hydroxyprostaglandin Dehydrogenase); purified HPGD, NADH fluorescence kinetic, PGE2 substrate; 150,000 tested, 4.3% active; Potency, µM, for the others: top-dose activity change, negative = inhibition, hits mostly inhibitors; 15-hydroxyprostaglandin dehydrogenase [NAD(+)] (Homo sapiens), P15428; active = well fitted inhibition curve with a large enough effect, not every such curve was filed as active; inconclusive = small, poorly fitted or top-dose-only effect, or another doubt; inactive = no such curve, though single readings can be large or run the other way
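20 nM HPGD preincubated 15 min at room temperature with compound in 50 mM Tris-HCl pH 8, 0.01% Tween 20. Started with 1 mM NAD+ and 30 uM prostaglandin E2; NADH fluorescence (360/450 nm) read 5 times over 30-s intervals, last minus first.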
Tau FP inhib – qHTS for Inhibitors of Tau Fibril Formation, Fluorescence Polarization; Microtubule-associated protein tau (Homo sapiens), P10636; K18 P301L tau heparin fibrillization, Alexa594 FP, 6 h; Potency, µM (doses to about 57.7 µM), inactives show at the top dose activity, negative = inhibition, usual class: inhibitors; 280,000 tested, 0.39% active; note: nearly all actives have a fitted effect of over 55% in size
Target sequence (P10636 561-689 P618L limits assumed): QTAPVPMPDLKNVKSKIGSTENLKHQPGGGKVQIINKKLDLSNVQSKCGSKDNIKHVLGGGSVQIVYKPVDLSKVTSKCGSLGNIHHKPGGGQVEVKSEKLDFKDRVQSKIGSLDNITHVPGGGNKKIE
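Steps: dispense K18 P301L tau (15 uM plus 0.24 uM Alexa 594 tracer, final) in pH 7 sodium acetate; add compound; add heparin (20 uM final); incubate 6 hr, 37 C; add ThT (30 uM final); after 1 hr ambient, read FP.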
Tau ThT inhib – qHTS for Inhibitors of Tau Fibril Formation, Thioflavin T Binding; Microtubule-associated protein tau (Homo sapiens), P10636; recombinant tau K18 P301L (four-repeat tau fragment), heparin-induced fibrillization, ThT fluorescence; Potency, µM (titrated, usually from 57.4 µM), for the others: top-dose activity, negative = inhibition, most hits filed as inhibitors; 270,000 tested, 2.1% active; AID 1460, 2008; note: nearly all actives have a fitted effect of over 55% in size
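Heparin-induced fibrillization of the P301L-mutant K18 repeat-domain fragment of human tau was followed by ThT binding in quantitative high-throughput format.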
Numbers without * were called inactive; ? = inconclusive; · = no result given; ! = a repeat was not active; [ ] = remark or other dose. Unless noted, calls come from the whole dose curve; as a rule, active = well fitted curve in the direction sought with a large enough effect; inconclusive = small, poorly fitted or top-dose-only effect, or another doubt; inactive = no such curve, though single readings can be large; an effect the other way counts as inactive or inconclusive. Unless noted, % is set by controls: 0 for no effect and ±100 for the full control effect; potency is the fitted concentration of half-maximal effect.

SMILES | NPSR antagonist | Tau fluor cs | ALDH1A1 block | HPGD inh | Tau FP inhib | Tau ThT inhib
CCOP(=O)(OCC)C(c1ccccc1)N(C)C=O (centres undefined) | -7%[46.1 µM] | -22% | 18µM* | · | -6% | ?
CC(=O)[O-].CC(=O)[O-].O.O.[Cd+2] | · | · | 7.5µM* | -2% | · | ·
O=C1CCCC2[C@@H]3CCCN4CCC[C@@H](CN12)C34 (some centres undefined) | · | 1% | 5% | -5% | -13% | 0%
CN[C@H](Cc1ccccc1)c1cccc(OC)c1O | · | · | 5%[13.5 µM] | -6% | · | ·
Cn1ccc(NC(=O)CCl)n1 | 33% | -2% | 20µM* | · | 4% | -5%
O=C(O)C[SH+]CC(=O)O.O=C(O)C[SH+]CC(=O)O.[Cu] | · | · | · | -5% | · | ·
O=C1NC(=O)N(Cc2ccccc2)C(=O)/C1=C/c1cnn(-c2ccccc2)c1 | -1% | -10% | 10µM* | · | -2% | ?
CC(=O)N1CCN(c2ccc(OCC3CO[C@@](Cn4ccnc4)(c4ccc(Cl)cc4Cl)O3)cc2)CC1 (some centres undefined) | · | ? | 0% | -2% | -10% | ?
CC1=C[C@@H]2c3cccc4[nH]cc(c34)C[C@H]2N(C)C1 | · | ? | ? | · | -14% | 16µM*
COc1ccc(Cn2c(O)c(/C=N/NC(=O)c3ccccc3O)c(=O)[nH]c2=O)cc1 | 2% | ? | ? | ? | 2% | 22µM*
CN(C)C1C(=O)C(C(N)=O)=C(O)[C@@]2(O)C(=O)C3=C(O)c4c(O)cccc4[C@](C)(O)C3C(O)C12 (some centres undefined) | · | ? | -7% | ? | ? | ?
CC(C)(C)c1nc(N2CCN(C(=O)c3ccco3)CC2)c2nnn(Cc3ccccc3Cl)c2n1 | 10µM* | 2% | ? | -16% | -3% | -13%
O=c1c2ccccc2nc(SCC2CCCCO2)n1-c1ccccc1 (centres undefined) | -48% | 3% | 18µM* | -8% | 9% | -2%
CC(C)CCn1c(N2CCN(c3cccc(Cl)c3)CC2)nc2c1c(=O)[nH]c(=O)n2C | -48% | -3% | 5% | -5% | 2% | ?
C[C@]1(O)CC[C@H]2[C@@H]3[C@@H](O)CC4=CC(=O)CC[C@@]4(C)[C@H]3CC[C@]21C | · | · | 20%[13.5 µM] | -3% | · | ·
CN(C)CS/C(N)=N/[C@H](O)C(Cl)(Cl)Cl | · | · | 3.2µM* | -10% | · | ·
CC1(C)CCC(C)(C)c2c1ccc(O)c2Cc1c(O)ccc2c1C(C)(C)CCC2(C)C | · | · | -8%[13.5 µM] | -10% | · | ·
O=Cc1cn(Cc2ccccc2F)c2ccccc12 | 17% | -11% | 0.45µM* | · | -12% | -6%
CCn1c(P(C)(=O)O)nc2ccccc21 | -6%[46.1 µM] | -7% | 14% | 0% | -3% | -9%
CCC1(C)CC(C(N)=S)CCO1 (centres undefined) | 13% | -14% | · | · | ? | 13µM*
CCC(=O)OC1CCC2C3CCc4cc(O)ccc4C3CC[C@]12C (some centres undefined) | · | ? | 7% | -26% | ? | ?
Cc1cccc(N2C(=O)NC(=O)/C(=C\c3ccc(N4CCOCC4)cc3)C2=O)c1 | -31% | -12% | · | · | 4% | ?
COc1cc(NC(=O)c2cc3cc4ccc(C)cc4nc3o2)cc(OC)c1OC | · | -16% | · | · | -10% | ?
C(=N\NC1=NCCCCC1)/c1c[nH]c2ccccc12 | 4% | -5% | · | · | -11% | ·
O=C(O)CCn1cc(C=C2C(=O)NC(=S)NC2=O)c(-c2ccccc2)n1 | 12% | 5% | 1.1µM* | · | 7% | 7%
SMILES | NPSR antagonist | Tau fluor cs | ALDH1A1 block | HPGD inh | Tau FP inhib | Tau ThT inhib
Clc1ccc(C2=CCC[C@H]3CC[C@@H]2N3)cn1 | · | -7% | 10µM* | -14% | 6% | -15%
Cc1ccc2ccccc2c1NC(=O)CNC1CCCCC1 | 5%[46.1 µM] | -9% | -4% | -8% | 3% | -4%
O=S(=O)(O)/C(=C\c1ccccc1)c1ccccc1 (tested in a mixture with another compound) | · | · | -7%[13.5 µM] | -1% | · | ·
CCCCn1c(N)c(C(=O)OCCOC)c2nc3ccccc3nc21 | -22% | -29% | · | · | -11% | ·
c1ccc2sc(C3(N4CCCC4)CCCCC3)cc2c1 | · | -5% | 4% | · | 1% | -9%
Nc1nc(=S)c2ncn(C3OC(CO)C(O)C3O)c2[nH]1 (centres undefined) | -9% | ? | 7.9µM* | · | ? | 11µM*
Cc1ccc(N2C(=O)NC(=O)/C(=C\c3ccsc3)C2=O)cc1C | -5% | -15% | -7% | 32µM* | 4% | ?
COC(=O)CC1(Cc2ccccc2)C(=O)NC(=O)NC1=O | -9%[46.1 µM] | 10% | 4% | -4% | 3% | 3%
S=C(c1ccc(Cl)cc1)N1CCOCC1 | -9%[46.1 µM] | 4% | ? | 22µM* | -6% | -5%
CN(C)c1ccc(/C=C/C=C/c2sc3ccccc3[n+]2C)cc1 | ? | ? | · | · | ? | 6.3µM*
Ic1c(C2=CCCCC2)[se]c2ccccc12 | · | -8%[81.3 µM] | 0% | -2% | -7%[81.3 µM] | -6%[81.4 µM]
O=C1NC(=O)N(c2ccccc2F)C(=O)/C1=C/c1ccc(Sc2nc3ccccc3[nH]2)o1 | -27% | -11% | 10µM* | 3.5µM* | -22% | 13µM*
CCCN(CCC)[C@@H]1CCc2c(F)ccc(O)c2C1 | -9%[46.1 µM] | -9% | -9% | -16% | -8% | -14%
CC(COc1ccccc1)N(CCCl)Cc1ccccc1 (centres undefined) | ? | -11% | 28µM*! | 0% | 10% | -12%
O=c1cccc2n1CC1CC2CN2CCCCC12 (centres undefined) | · | -1% | 5% | -4% | -1% | 3%
O=C1/C(=C\c2ccccc2)C[C@@]2(O)[C@H]3Cc4ccc(O)c5c4[C@@]2(CCN3CC2CC2)[C@H]1O5 | · | 0% | 0% | · | -9% | -16%
COc1cc(/C=C/C(=O)c2c(O)n(CCc3ccccc3)c(=O)[nH]c2=O)ccc1O | 10µM* | -13% | -5% | -28% | -10% | ?
NCCc1c[nH]c2ccc(OC(=O)C(=O)O)cc12 | · | · | -16%[13.5 µM] | -13% | · | ·
CC(=O)NNc1ccccc1 | · | · | -5% | -2% | · | ·

High-throughput results (PubChem BioAssay)
